Sampled rows, rich in hits. Any-hit rate of the full collection: about 3.9%.
BoNT-F LC inh: blocks Botulinum neurotoxin F light chain protease; inhibition, % at 10 µM; Multiplex microsphere protease cleavage assay, flow cytometry; hit rate 0.22% among 360,000; in the data active means inhibition above about 35%, passing the limit was not always enough; inconclusive means no clear call, values can overlap the other calls
MazEF act: increases E. coli MazEF RNase cleavage of RNA; P0AE70; AID 504720; activation, % at 20 µM; FAM/BHQ RNA-DNA oligo cleavage fluorescence, 5 h; hit rate 0.32% among 350,000; in the data active means activation above about 50%
BH1578 lux ind: induces V. cholerae light production without autoinducers | V. cholerae BH1578 lux reporter, luminescence, 6 h | AID 588436 | hit rate 0.16% among 350,000 | activation, % at 18.7 µM; in the data active means activation mostly above about 9.7%, no sharp cut-off; inconclusive means no clear call, values can overlap the other calls; inactive means mostly below about 3.7%
Anthrax LF inh2: anthrax lethal factor protease inhibition | multiplex microsphere protease cleavage assay, LF | inhibition, % at 10 µM | hit rate 0.12% among 360,000 | AID 588501
BoNT A protease: BoNT A light chain protease inhibition; multiplex microsphere protease substrate cleavage, flow cytometry; inhibition, % at 10 µM; hit rate 0.17% among 360,000; AID 588499
Autofluor counter: counter-screen for toxin protease inhibitors: compound fluorescence; fluorescence intensity (concentration not given with the values); hit rate 3.1% among 360,000; compound autofluorescence counterscreen, microsphere flow cytometry; hits give high values; in the data active means fluorescence intensity above about 16000; inconclusive means no clear call, values can overlap the other calls
Hits are given with their value; i = inactive; ? = inconclusive; nt = no result given. Unless noted, no stated cut-off is given here; in the data, active means inhibition above about 30%; inconclusive means no clear call, values can overlap the other calls; inactive means below that.

SMILES | BoNT-F LC inh | MazEF act | BH1578 lux ind | Anthrax LF inh2 | BoNT A protease | Autofluor counter
COCCCn1c(=O)/c(=C\c2ccccc2OC(F)F)s/c1=C(/C#N)C(=O)NC(C)C | i | 303 | i | i | i | i
Cc1ccc(S(=O)(=O)N2CCC(C(=O)NCc3ccncc3)CC2)cc1 | i | i | i | i | i | 21375
CCCn1c(O)c(N=NC(=O)CNC(=O)/C=C/c2ccc(OC)cc2)c2ccccc21 | i | i | 80.2 | i | i | i
CCOc1cc(-c2noc(N)c2C(=O)OC)cc(OCC)c1OCC | i | i | i | i | i | i
O=[N+]([O-])c1ccc(Sc2cccc[n+]2[O-])c2nonc12 | i | 104 | i | i | i | i
Cc1[nH]c2ccccc2c1C(O)CN1CCC2(CC1)OCCO2 (centres undefined) | ? | i | i | i | i | i
Cc1ccc(Cn2cnc3c(nnn3Cc3ccc(Cl)cc3)c2=O)cc1 | i | i | i | i | i | i
O=C(Nc1ccccc1)c1cnc2n(c1=O)CCS2 | i | i | i | i | i | i
CCCNC(=O)N(C)C[C@@H]1Oc2cc(C#CC(C)(C)O)ccc2S(=O)(=O)N([C@H](C)CO)C[C@H]1C | i | i | i | i | i | i
O=C(Nc1nccs1)c1cc2sccc2n1Cc1ccc(F)cc1 | i | i | i | i | ? | 16836
COc1cccc(CNc2ncnc3cc(Cl)ccc23)c1 | i | i | i | i | i | i
CCCSc1nc(C)cc(=O)[nH]1 | ? | i | nt | i | i | i
O=C(CC(NC(=O)c1ccccc1Cl)c1ccccc1)Nc1ccc2c(c1)OCO2 (centres undefined) | i | i | i | i | i | 20052
CC(C)CNC(=S)NNC(=O)c1ccco1 | i | i | i | i | i | 22008
O=c1c2ccccc2c(C=NCc2ccccn2)c(O)n1-c1ccccc1 | i | 162.2 | i | i | i | i
CC(C)(C)c1ccc(C(=O)N2CCOC23CCCCC3)cc1 | i | nt | nt | i | i | i
CCCCn1c(N)c(N(CC)C(=O)c2cccs2)c(=O)[nH]c1=O | i | i | i | i | i | i
CCc1ccc(N(CC(=O)NCCc2ccccc2)C(=O)CCC(=O)Nc2ccccn2)cc1 | i | i | i | i | i | i
NC(=O)CSc1nnc(-c2cccc(S(=O)(=O)N3CCCCC3)c2)o1 | i | i | i | i | i | i
C=CCn1c(O)c(C(C)=Nc2ccc(N(CC)CC)cc2)c(=O)[nH]c1=O | i | i | i | i | i | i
COc1ccc(N2C(=O)CCC2=O)cc1 | i | i | i | i | ? | 20610
CCCNC(=O)C1(C)CCN(C(=O)c2ccc(C)c(F)c2)C1 (centres undefined) | i | nt | i | i | i | i
Cc1cccc(OCC(=O)Nc2cccc(C(=O)Nc3ccccc3C(=O)O)c2)c1 | i | i | i | i | i | i
CCOC(=O)C1(C)CCCCCN1C(=O)/C=C/c1ccccc1 (centres undefined) | i | nt | i | i | i | i
O=C(c1cccc(Br)c1)c1cn(-c2ccccc2)nc1C(=O)c1ccccc1 | i | i | i | i | ? | 24853
SMILES | BoNT-F LC inh | MazEF act | BH1578 lux ind | Anthrax LF inh2 | BoNT A protease | Autofluor counter
COc1cc(-c2nn3c(Cc4ccccc4)nnc3s2)cc(OC)c1OC | i | i | i | i | i | 22616
Cc1cc(=O)[nH]c(SCC(=O)Nc2ccccc2[N+](=O)[O-])n1 | i | i | i | i | i | i
O=C(NCCSc1ccc(Cl)cc1)c1ccco1 | i | i | i | i | i | 21843
CC1(C)Cc2c(cnn2-c2cccc(F)c2)C(NC(=O)CCc2cnccn2)C1 (centres undefined) | i | i | i | i | i | i
O=C(Nc1cccc2ccccc12)c1csc([C@@H]2O[C@H](CO)[C@H](O)[C@H](O)[C@H]2O)n1 | i | nt | i | i | i | i
CC(C)c1ccc(NS(=O)(=O)c2ccc(N3C(=O)CCC3=O)cc2)cc1 | i | i | i | i | i | i
CC1=CC(C)(C)N2C(=O)C3(C(C#N)=C(N)OC4=C3C(=O)CCC4)c3c(C)c(C)cc1c32 (centres undefined) | i | i | i | i | i | 17514
COc1ccc2ccccc2c1C1CC(=O)N2CN(C)CSC2=C1C#N (centres undefined) | i | i | i | i | ? | 20088
CCCCc1nnc(NC(=O)C(C)Sc2nc(N)cc(=O)[nH]2)s1 (centres undefined) | i | i | i | i | i | 21210
CCOc1ccccc1NC(=O)NC(C)c1ccc2c(c1)OCO2 (centres undefined) | i | nt | i | i | i | i
CCc1ccc(CN(C)C(=O)C2=CC=CN3CCS(=O)(=O)N=C23)cc1 | nt | i | i | nt | nt | nt
O=C(CSc1ncccn1)NCc1ccccc1 | i | i | i | i | i | i
CCc1nc(NCc2cccnc2)c2oc3ccccc3c2n1 | i | i | i | i | i | 16165
CC(C)COc1ccc(C(=O)Nc2cc(S(=O)(=O)N3CCOCC3)ccc2N2CCCC2)cc1 | i | i | i | i | i | i
Cc1nn(C(C)C(=O)NNC(=S)Nc2ccc(F)cc2)c(C)c1[N+](=O)[O-] (centres undefined) | i | i | i | i | i | 24064
COCC(=O)Nc1ccc(S(=O)(=O)Nc2onc(C)c2C)cc1 | i | i | i | i | i | i
c1nc(NC2CCCCC2)c2[nH]cnc2n1 | i | i | i | i | i | 19676
Cn1cc(C(=O)NC2CCCCC2)c(=O)c2cc(S(=O)(=O)N3CCCC3)ccc21 | i | i | i | i | i | i
CCCN1C(=O)/C(=C/c2ccc(N3CCCC3)c(C)c2)NC1=S | i | i | i | i | i | 18761
CCOC(=O)C1=C(CNCc2ccc(C)cc2)NC(=O)NC1c1cc(C)ccc1C (centres undefined) | i | i | i | i | i | 17821
CCC(C)(C(=O)NC1CCCC1)N(C(=O)c1cnccn1)c1c(C)n(C)n(-c2ccccc2)c1=O (centres undefined) | i | i | i | i | ? | 21671
Fc1ccc(CNC2CN3CCC2CC3)cc1 (centres undefined) | i | i | i | i | i | i
CC(C)OC(=O)CSc1nnc(-c2cnccn2)n1-c1ccc(Cl)cc1 | i | i | i | i | ? | 21757
Cc1cc(Cl)ccc1NC(=O)CCN1C(=O)NC(C)(C)C1=O | i | i | i | i | i | i
O=C(Nc1ccccc1F)c1cc(S(=O)(=O)N2CCOCC2)ccc1N1CCOCC1 | i | i | i | i | i | i
SMILES | BoNT-F LC inh | MazEF act | BH1578 lux ind | Anthrax LF inh2 | BoNT A protease | Autofluor counter
Nc1nonc1C(=O)NCCN=Cc1cc(Cc2ccccc2)cc(Br)c1O | i | i | i | i | i | 17444
CCCCOCCCNc1ncnc2c1[nH]c1ccccc12 | i | i | i | i | i | 23545
CC(=O)C1=C(C)NC(=O)CC1c1ccc(F)cc1 (centres undefined) | i | i | i | i | i | i
COC(=O)Nc1ccc2c(c1)N(C(=O)CCN1CCN3CCCC3C1)c1ccccc1S2 (centres undefined) | i | i | i | i | ? | 23102
CCOc1ccc(NC(=O)CSc2nc3[nH]ncc3c(=O)n2-c2ccccc2OC)cc1 | i | i | i | i | i | i
Cc1cccc(C(=O)NCCc2nnc(SCC(=O)Nc3nc(C)cs3)n2C)c1 | i | i | i | i | ? | 16360
CCOc1cc(S(=O)(=O)N2CCCCC2)ccc1F | i | i | i | i | i | 22074
COc1cc(/C=N/n2nnnc2Nc2ccccc2)cc(OC)c1OC | i | i | i | i | i | i
